This note sets out measurements from PubChem BioAssay AID1377 (University of Pittsburgh Molecular Library Screening Center, 2008).

“And” between values parts separate entries of the source, which are not always exact repeats. Identical values can stand only once. In all, about 220,000 compounds went through this assay and about 830 (0.38%) were called active.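 Rule for the calls: active = activation, scaled between plate controls, above about 75% (limit read from the data); inactive = activation under that limit.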 Shown is part of a subset that was picked to be rich in actives.

The assay in a line: inhibitors of zVAD-triggered necroptosis, primary screen, L929 cells (AID 1377).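 Note: 0% = zVAD with DMSO and 100% = DMSO alone without zVAD.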 As to conditions: ATP luminescence, 24 h, at 10 µM, active compounds read high; with zVAD 60 µM unless noted.
Take `CCOC(=O)C1(CCOc2ccccc2)CCN(C(=O)c2cncs2)CC1`: the viability rescue is -0.01% (inactive).
Consider `CC1CCCCC1NC(=O)CO/N=C/c1ccc(OC(F)F)cc1` (configuration not stated), for which the viability rescue is 0.48% (inactive).
The figure for `O=C(c1ccncc1)c1ccc([N+](=O)[O-])cc1` is 1.69% (inactive); for `CCc1ccccc1N1CN(Cc2ccco2)CNC1=S` it is 0.22% (inactive).
The figure for `Cc1ccc(NC(=O)c2ccccn2)cc1S(=O)(=O)N1CCOCC1` is 1.5% (inactive); for `CCOc1ccc(Nc2nc(Cl)nc(N3CCN(c4ccc(OC)cc4)CC3)n2)cc1` it is 0.74% (inactive).
For `Cc1cc(C(=O)N2CCC(C(=O)O)CC2)c(C(F)(F)F)o1` the value was -0.1% (inactive); for `CN=c1scc(-c2cc(OC)ccc2OC)n1/N=C/c1c(C)[nH]c2ccccc12`, 3.26% [with zVAD 20 µM] (inactive); for `Clc1ccc(-c2cc(-c3ccccn3)on2)c(Cl)c1`, -0.1% (inactive).
On to `Cc1csc(NC(=O)Nc2ccccc2[N+](=O)[O-])n1`, for which the viability rescue was 0.75% (inactive).
For `Cc1ccc(NC(=O)NC2CCCCC2)cc1S(=O)(=O)N1CCOCC1` the value was 75.4% (active); for `C/C(Cc1ccccc1)=N\NC(=O)CNC(=O)c1ccc2c(c1)OCCO2`, 0.03% (inactive); for `Cc1nnc(OCC(=O)NCCC2=CCCCC2)c2ccccc12`, 0.41% (inactive).
For `COc1ccc(Nc2nc(Cl)nc(NCc3ccco3)n2)cc1` the value was 0.2% [with zVAD 20 µM] (inactive).
For `Cc1ccc2[nH]c3c(=O)n(Cc4ccccn4)cnc3c2c1` the value was 0.13% [with zVAD 20 µM] (inactive); for `CCN(CC)S(=O)(=O)c1ccc(NC(=O)c2cccnc2Cl)c(NC(=O)c2cccnc2Cl)c1`, 82.2% (active).
As to `O=C(CSc1ccc([N+](=O)[O-])cn1)Nc1ccc(N2CCOCC2)c(Cl)c1`, the viability rescue was 80.2% (active).
`Cc1ccc(CNC(=O)CCNS(=O)(=O)c2ccc(Br)s2)cc1`: the viability rescue is 3.55% (inactive).
Consider `COc1cc(N=Cc2c(O)[nH]c3ccccc23)cc(OC)c1OC`, for which the viability rescue is 78.4% [with zVAD 20 µM] (active).
Consider `Cn1c(C(=O)NCCCN2CCN(c3cccc(Cl)c3)CC2)cc2c(=O)n(C)c3ccccc3c21`, for which the viability rescue was 4.61% (inactive).
The figure for `C=CCn1c(P(C)(=O)O)nc2ccccc21` is 0.44% (inactive) and 0.28% (inactive).
The figure for `Cc1ccc(-c2csc(N(Cc3ccco3)C(=O)c3cccs3)n2)cc1` is -0.54% (inactive); for `CC(C)NC(=O)NC(=O)COC(=O)c1ccc(NC(=O)CC#N)cc1` it is 78.9% (active).
The figure for `COc1cc2c(cc1O)[C@H](Cc1ccc(Oc3cc(C[C@@H]4NCCc5cc(OC)c(O)cc54)ccc3O)cc1)NCC2` is 5.53% (inactive); for `COc1c(N2CCN(C(=S)Nc3ccccc3F)C(C)C2)c(F)cc2c(=O)c(C(=O)O)cn(C3CC3)c12` (configuration not stated) it is -0.64% (inactive); for `COc1cc2nc(Cl)nc(NCCO)c2cc1OC` it is 0.24% (inactive).
Consider `Cn1c(=O)c2c(nc(NCc3ccccc3)n2CC(N)=O)n(C)c1=O`, for which the viability rescue was -0.38% (inactive).
For `COC(=O)c1[nH]c2ccccc2c1NS(=O)(=O)c1ccc(OC)cc1OC` the value was -0.08% (inactive); for `COc1ccc(-c2nc3cnccn3c2NC(C)(C)CC(C)(C)C)cc1O`, 0.13% (inactive).
The figure for `Cc1nc(-c2ccccc2)sc1C(=O)/C=C/c1ccccc1` is 0.15% [with zVAD 20 µM] (inactive); for `Cc1csc(NC(=O)NC2(C(F)(F)F)Oc3ccccc3O2)n1` it is 78.5% [with zVAD 20 µM] (active); for `OCC(CO)(CO)NCc1ccc(-c2ccccc2)cc1` it is 3.78% (inactive).
For `CC(=O)c1cc(C#N)c(SCC(=O)Nc2nccs2)nc1C` the value was 82.9% (active); for `Cc1[nH]c2ccccc2c1SCC(=O)Nc1nccs1`, 1% (inactive).
As for `CCCCN1C(=O)CC(N2CCOCC2)C1=O` (configuration not stated), the viability rescue is -0.32% (inactive).
The figure for `CCN(CC)S(=O)(=O)c1ccc(Cl)c(NC(=O)c2ccncc2)c1` is 0.44% (inactive); for `CC(=O)Nc1cccc(C(=O)Nc2nc(C)cs2)c1` it is -1.49% (inactive); for `O=C(Nc1cccnc1)c1cc([N+](=O)[O-])ccc1Cl` it is 13.3% (inactive).
The figure for `O=C(c1ccco1)N1CCN(CCOc2ccccc2)CC1` is -0.6% (inactive); for `O=C(COc1ccc(Cl)cc1)NCCC1=CCCCC1` it is 0.15% [with zVAD 20 µM] (inactive).
The figure for `COc1cc(/C=N/Nc2nc3ccccc3s2)ccc1O` is 77.5% (active); for `COc1ccc(Cl)cc1NC(=O)COC(=O)C(CC(C)C)N1C(=O)C2CC=CCC2C1=O` (configuration not stated) it is 0.49% [with zVAD 20 µM] (inactive); for `O=C(NC(=S)Nc1ccc2oc(=O)ccc2c1)c1ccc(-c2cccc(Cl)c2Cl)o1` it is 0.38% (inactive).
For `CC(C)=CCN1CCN(Cc2ccc(Oc3ncccn3)cc2)CC1CCO` (configuration not stated), the viability rescue was -0.77% (inactive).
The figure for `O=C(O)CCn1c(O)c(C=C2N=c3ccccc3=N2)sc1=S` is -0.21% (inactive); for `Cc1nccn1CC(=O)N/N=C/c1ccc(O)c(O)c1` it is 0.09% [with zVAD 20 µM] (inactive).
In the case of `COc1ccc(/C(N)=N/OC(=O)Cc2ccccc2)cc1`, the viability rescue is 0.52% (inactive).
The figure for `CC(NC(=O)Nc1ccc2c(c1)OCO2)c1ccncc1` (configuration not stated) is 1.29% (inactive).
The figure for `COc1cc(OC)c(OC)cc1/C=N/Nc1ncnc2c1[nH]c1ccc(C)cc12` is 78.9% (active).
For `CCC1CCCCN1CCCNC(=O)c1cc2c(Cl)nc3ccccc3c2s1` (configuration not stated), the viability rescue is 18% (inactive).
The figure for `CCc1c(SCCC(=O)O)nc2ccccc2c1C` is 5.34% (inactive); for `Cc1nn(C)cc1CNC(=O)Nc1ccc(Cl)cc1` it is 0.19% (inactive).
For `Fc1ccc2c(c1)C(c1cccnc1)=NNC(c1cccs1)=N2` the value was 0.66% (inactive); for `COCC(=O)N=Nc1c(O)[nH]c2ccccc12`, -0.49% [with zVAD 20 µM] (inactive); for `COc1ccc(-c2csc(Nc3ccc(O)cc3)n2)cc1`, 93% (active).
The figure for `COc1ccc(CN2C(=O)C(C)S/C2=N/N=C/c2ccco2)cc1` (configuration not stated) is 0.28% (inactive); for `Cc1ccccc1C(=O)N1CCC(C(=O)Nc2ccc(S(=O)(=O)N(C)C(C)C)cc2)CC1` it is -0.58% (inactive).
